The source made the active and inactive calls.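 Rule for the calls: active = fluorescence slope after compound addition differing from the mean of all screened samples at 99.7% confidence, in either direction; inactive = the rest.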
Molecular target: Alpha-2C adrenergic receptor (Homo sapiens) (UniProt P18825)
Assay: modulators of alpha2C/GIRK thallium flux, primary screen, cell-based, HEK293 alpha2C/GIRK1/2 (AID 624);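 note: slope of fluorescence ratio to pre-addition baseline per second over 15 to 24 s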
Settings: thallium flux BTC fluorescence, at 10 µM, actives lie on both sides

Chain of Alpha-2C adrenergic receptor (Homo sapiens) (P18825 whole entry, looked up): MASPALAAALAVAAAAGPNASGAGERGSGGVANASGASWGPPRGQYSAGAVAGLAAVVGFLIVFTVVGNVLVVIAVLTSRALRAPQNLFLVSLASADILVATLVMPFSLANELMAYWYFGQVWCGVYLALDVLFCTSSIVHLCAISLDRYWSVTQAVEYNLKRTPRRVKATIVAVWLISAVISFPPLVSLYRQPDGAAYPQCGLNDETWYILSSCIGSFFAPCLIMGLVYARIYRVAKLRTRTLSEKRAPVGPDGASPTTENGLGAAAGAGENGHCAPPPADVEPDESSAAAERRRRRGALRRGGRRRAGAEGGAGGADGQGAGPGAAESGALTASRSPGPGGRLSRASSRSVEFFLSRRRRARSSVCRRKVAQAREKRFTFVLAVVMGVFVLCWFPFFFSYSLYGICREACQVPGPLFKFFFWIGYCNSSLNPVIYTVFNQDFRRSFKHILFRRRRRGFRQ

slope, inactive:
Cn1c(SCC(=O)c2ccc(-c3ccccc3)cc2)nnc1-c1ccco1 0.0027
Cc1ccccc1NC(=O)CSc1nnc(Cc2cccn2C)n1-c1ccc(F)cc1 0.00577
CC(=O)N1CCc2c(sc(NC(=O)c3ccc(S(=O)(=O)N(C)C)cc3)c2C#N)C1 0.0064
Cc1c(NC(=O)c2nn(C)c(=O)c3ccccc23)c(=O)n(-c2ccccc2)n1C 0.00499
CCOC(=O)C1C(=O)N(C(=O)c2ccc(OC)cc2)CC1c1ccccc1 (stereo not given) 0.00629
C=CCSc1nnc(-c2cccnc2)o1 0.00706
O=C(CCCn1c(=S)[nH]c2cc3c(cc2c1=O)OCO3)N1CCN(c2ccccc2F)CC1 0.00637
COc1ccc(OCC(=O)Nc2ccc(N3CCOCC3)c(Cl)c2)cc1 0.00692
CCNc1ccc2c(Cl)cc(=O)oc2c1 0.00496
Cc1cc(Br)ccc1NC(=O)CCN1C(=O)c2ccncc2C1=O 0.00525
CC(=O)Nc1ccc(S(=O)(=O)N2CCN(C(=O)CCC3CCCC3)CC2)cc1 0.00522
Cc1ccccc1NC(=O)C1CCCN(S(=O)(=O)c2cccc3cccnc23)C1 (stereo not given) 0.00703
C(#Cc1ccccc1)Cn1nnc2ccccc21 0.00582
COc1ccccc1N1CCN(C/C(O)=C(\C#N)c2nc(-c3ccccc3)cs2)CC1 0.00548
Cn1c(CN2CCOCC2)nnc1SCC(=O)NCCc1ccccc1 0.00528

Reference: PubChem BioAssay
